Measured values taken from PubChem BioAssay (Tox21).
Where “and” joins values, the source holds several entries; their conditions need not be identical. Equal values may be shown once. Calls of active or inactive are those of the source. Entries that show only a call come without a potency. Unless noted, calls follow the shape of the dose curve; as a rule, active = well fitted curve in the direction sought with a large enough effect in the repeat runs; inconclusive = weak or mixed curves; inactive = no such curve, though single readings can be large; an effect the other way counts as inactive or inconclusive.

Columns and labels:
[1] = qHTS assay to identify small molecule antagonists of the glucocorticoid receptor (GR) signaling pathway - cell viability counter screen (AID 720693); also: nearly all actives have a fitted effect of over 55% in size; also: potency is read from the fitted curve at half-maximal effect
[2] = qHTS assay for identifying genotoxic compounds that show differential cytotoxicity against isogenic chicken DT40 cell lines with known DNA damage response pathways - wild type cell line (AID 743012); also: nearly all actives have a fitted effect of over 60% in size; also: potency is read from the fitted curve at half-maximal effect
Procedure, shortened: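 Endpoint: CellTiter-Glo luminescence, 30 min RT. Cells: wild type DT40, 300/well. Exposure: compounds in DMSO, 40 h, 37 C/5% CO2, after ~0.5 h pre-incubation.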

[3] = qHTS assay for identifying genotoxic compounds that show differential cytotoxicity against isogenic chicken DT40 cell lines with known DNA damage response pathways - Rev3 mutant cell line (AID 743014); also: nearly all actives have a fitted effect of over 55% in size; also: potency is read from the fitted curve at half-maximal effect
[4] = qHTS assay to identify small molecule antagonists of the androgen receptor (AR) signaling pathway - cell viability counter screen (AID 743033; also: nearly all actives have a fitted effect of over 45% in size; also: potency is read from the fitted curve at half-maximal effect)
[5] = qHTS assay to identify small molecule antagonists of the thyroid receptor (TR) signaling pathway - cell viability counter screen (AID 743064); also: nearly all actives have a fitted effect of over 50% in size; also: potency is read from the fitted curve at half-maximal effect
Procedure, shortened: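 In rat pituitary GH3.TRE-Luc reporter cells co-exposed to compound and 1 nM T3 for 23.5 h, cytotoxicity was assessed with CellTiter-Fluor in the same wells, read by fluorescence.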

[6] = system: thyroid hormone receptor (rat, GH3 cells); assay: qHTS assay to identify small molecule agonists of the thyroid receptor (TR) signaling pathway (AID 743066; calls by dose curve)
[7] = target: Estrogen receptor (Homo sapiens) (UniProt P03372); assay: qHTS assay to identify small molecule antagonists of the estrogen receptor alpha (ER-alpha) signaling pathway (AID 743069; active = well fitted curve in the direction sought with a large enough effect in the signal ratio in the repeat runs, not every such curve was filed as active; inconclusive = weak or mixed curves, or effect the other way; inactive = no such curve, though single readings can be large or run the other way; the % refers to the signal ratio; also: potency is read from the fitted curve at half-maximal effect)
Procedure, shortened: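 Screening used a UAS-driven beta-lactamase reporter integrated into HEK293 cells expressing ER-alpha, stimulated with 17beta-estradiol alongside test compounds over 18 hr at 37C; signal came from LiveBLAzer B/G FRET fluorescence.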

[8] = qHTS assay to identify small molecule antagonists of the estrogen receptor alpha (ER-alpha) signaling pathway - cell viability counter screen (AID 743074; calls by dose curve; also: nearly all actives have a fitted effect of over 45% in size; also: potency is read from the fitted curve at half-maximal effect)
[9] = target: Estrogen receptor (Homo sapiens) (UniProt P03372); assay: qHTS assay to identify small molecule agonists of the estrogen receptor alpha (ER-alpha) signaling pathway (AID 743075; calls by dose curve; also: potency is read from the fitted curve at half-maximal effect)
[10] = target: Estrogen receptor (Homo sapiens) (UniProt P03372); assay: qHTS assay to identify small molecule agonists of the estrogen receptor alpha (ER-alpha) signaling pathway using the BG1 cell line (AID 743079); also: nearly all actives have a fitted effect of over 20% in size
[11] = qHTS assay to identify small molecule antagonists of the estrogen receptor alpha (ER-alpha) signaling pathway using the BG1 cell line (AID 743080; calls by dose curve;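 also: BG1 cells stimulated with 17beta-estradiol alongside compound; series mostly up to about 70 µM; nearly all actives have a fitted effect of over 25% in size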)
Procedure, shortened: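 BG1-Luc-4E2 cells (endogenous full-length ER-alpha, 4xERE luciferase) hormone-starved 5 days in charcoal-stripped FBS, plated 4,000/well for 24 h, then compound plus 17beta-estradiol for 21.5 h at 37 C; ONE-Glo luminescence read.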

[12] = qHTS assay to identify small molecule antagonists of the estrogen receptor alpha (ER-alpha) signaling pathway using the BG1 cell line - cell viability counter screen (AID 743081);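 also: compound given together with 17beta-estradiol as the ER stimulus; nearly all actives have a fitted effect of over 45% in size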; also: potency is read from the fitted curve at half-maximal effect
Aromatase (Homo sapiens) = Aromatase (Homo sapiens) (UniProt P11511); assay: qHTS assay to identify aromatase inhibitors (AID 743083); also: nearly all actives have a fitted effect of over 55% in size; also: potency is read from the fitted curve at half-maximal effect
[13] = qHTS assay to identify aromatase inhibitors - cell viability counter screen (AID 743084);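 also: cells stimulated with testosterone during compound exposure; nearly all actives have a fitted effect of over 55% in size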; also: potency is read from the fitted curve at half-maximal effect
[14] = qHTS assay for identifying genotoxic compounds that show differential cytotoxicity against isogenic chicken DT40 cell lines with known DNA damage response pathways - Rad54/Ku70 mutant cell line (AID 743015); also: nearly all actives have a fitted effect of over 60% in size; also: potency is read from the fitted curve at half-maximal effect
[15] = qHTS assay to identify small molecule antagonists of the thyroid receptor (TR) signaling pathway (AID 743065); also: nearly all actives have a fitted effect of over 55% in size; also: potency is read from the fitted curve at half-maximal effect
Procedure, shortened: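 GH3.TRE-Luc rat pituitary cells carrying two TR response elements driving luciferase were plated for 4 h, given compound plus 1 nM T3 (final), and incubated 23.5 h at 37 C. ONE-Glo luminescence measured reporter inhibition; CellTiter-Fluor fluorescence tracked cytotoxicity.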

[16] = target: Androgen receptor (Homo sapiens) (UniProt P10275); assay: qHTS assay to identify small molecule agonists of the androgen receptor (AR) signaling pathway using the MDA cell line (AID 743040; also: nearly all actives have a fitted effect of over 20% in size)
Procedure, shortened: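 Agonist activity is measured as luciferase luminescence in human MDA-kb2 cells whose MMTV reporter responds to both AR and GR. Compounds in DMSO incubate 16 h at 37C, 0% CO2, and ONE-Glo is read after 30 min.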

[17] = target: Androgen receptor (Homo sapiens) (UniProt P10275); assay: qHTS assay to identify small molecule antagonists of the androgen receptor (AR) signaling pathway using the MDA cell line (AID 743042; also: nearly all actives have a fitted effect of over 55% in size; also: potency is read from the fitted curve at half-maximal effect)
Procedure, shortened: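 MDA-kb2 cells (human breast carcinoma, stably carrying an MMTV-luciferase reporter responsive to AR and GR) were plated at 3,000 cells/well and preincubated 5 hr at 37C, then given compound plus R1881 agonist for 16 h. ONE-Glo luminescence was read.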

[18] = qHTS assay to identify small molecule antagonists of the androgen receptor (AR) signaling pathway using the MDA cell line - cell viability counter screen (AID 743041; also: nearly all actives have a fitted effect of over 45% in size)
Procedure, shortened: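 qHTS viability read-out; MDA-kb2 AR-luc; R1881-stimulated; 16 h exposure at 37C, 0% CO2; CellTiter-Fluor, 30 min; fluorescence intensity.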

[19] = target: Androgen receptor (Homo sapiens) (UniProt P10275); assay: qHTS assay to identify small molecule agonists of the androgen receptor (AR) signaling pathway (AID 743036; active = well fitted activation curve with a large enough effect in the signal ratio in the repeat runs, with a control signal flat, not every such curve was filed as active; inconclusive = weak or mixed curves, or effect the other way; inactive = no such curve, though single readings can be large or run the other way; the % refers to the signal ratio)
Procedure, shortened: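 Cell-based FRET reporter assay: HEK293 line with a UAS-beta-lactamase construct, compounds added in DMSO, 16 h exposure at 37C, then 2 h substrate step at room temperature and fluorescence intensity read.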

Sequence of Androgen receptor (Homo sapiens) (P10275 whole entry, looked up): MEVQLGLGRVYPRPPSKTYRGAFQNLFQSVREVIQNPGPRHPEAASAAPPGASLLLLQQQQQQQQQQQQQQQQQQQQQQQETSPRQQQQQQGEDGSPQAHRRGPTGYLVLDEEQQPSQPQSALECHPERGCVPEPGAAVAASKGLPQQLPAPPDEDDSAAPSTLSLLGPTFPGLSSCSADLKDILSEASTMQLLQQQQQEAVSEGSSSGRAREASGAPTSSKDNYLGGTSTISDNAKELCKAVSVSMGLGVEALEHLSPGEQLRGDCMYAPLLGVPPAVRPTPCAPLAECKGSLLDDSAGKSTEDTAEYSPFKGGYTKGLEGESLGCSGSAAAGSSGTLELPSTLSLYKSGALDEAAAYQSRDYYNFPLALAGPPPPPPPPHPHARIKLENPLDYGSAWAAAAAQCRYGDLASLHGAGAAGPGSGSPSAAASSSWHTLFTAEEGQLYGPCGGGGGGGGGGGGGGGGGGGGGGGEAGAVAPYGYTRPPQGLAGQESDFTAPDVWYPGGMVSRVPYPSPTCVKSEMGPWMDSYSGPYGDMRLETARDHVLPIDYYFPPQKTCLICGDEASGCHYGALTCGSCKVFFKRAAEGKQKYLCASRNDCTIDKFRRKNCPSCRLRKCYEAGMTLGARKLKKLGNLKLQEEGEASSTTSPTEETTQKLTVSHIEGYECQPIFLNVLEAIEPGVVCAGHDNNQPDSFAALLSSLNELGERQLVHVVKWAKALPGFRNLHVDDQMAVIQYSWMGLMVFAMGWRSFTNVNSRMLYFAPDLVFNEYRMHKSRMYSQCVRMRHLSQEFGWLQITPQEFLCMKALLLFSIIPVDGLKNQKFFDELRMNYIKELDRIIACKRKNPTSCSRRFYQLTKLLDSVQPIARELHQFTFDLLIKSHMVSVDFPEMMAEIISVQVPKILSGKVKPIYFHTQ
Sequence of Aromatase (Homo sapiens) (P11511 whole entry, looked up): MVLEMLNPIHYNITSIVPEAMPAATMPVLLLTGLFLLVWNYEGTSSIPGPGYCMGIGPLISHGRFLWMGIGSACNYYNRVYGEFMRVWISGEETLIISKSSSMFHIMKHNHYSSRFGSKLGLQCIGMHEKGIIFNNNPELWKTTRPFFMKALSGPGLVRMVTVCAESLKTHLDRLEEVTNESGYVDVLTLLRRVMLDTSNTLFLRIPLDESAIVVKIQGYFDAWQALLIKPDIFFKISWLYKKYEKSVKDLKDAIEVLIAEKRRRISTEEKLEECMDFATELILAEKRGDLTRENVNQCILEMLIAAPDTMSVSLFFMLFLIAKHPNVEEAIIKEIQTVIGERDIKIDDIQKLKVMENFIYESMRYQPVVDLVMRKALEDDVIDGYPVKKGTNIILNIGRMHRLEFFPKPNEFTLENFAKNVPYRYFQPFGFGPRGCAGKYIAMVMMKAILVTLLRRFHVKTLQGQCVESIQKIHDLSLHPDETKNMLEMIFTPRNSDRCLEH
Sequence of Estrogen receptor (Homo sapiens) (P03372 whole entry, looked up): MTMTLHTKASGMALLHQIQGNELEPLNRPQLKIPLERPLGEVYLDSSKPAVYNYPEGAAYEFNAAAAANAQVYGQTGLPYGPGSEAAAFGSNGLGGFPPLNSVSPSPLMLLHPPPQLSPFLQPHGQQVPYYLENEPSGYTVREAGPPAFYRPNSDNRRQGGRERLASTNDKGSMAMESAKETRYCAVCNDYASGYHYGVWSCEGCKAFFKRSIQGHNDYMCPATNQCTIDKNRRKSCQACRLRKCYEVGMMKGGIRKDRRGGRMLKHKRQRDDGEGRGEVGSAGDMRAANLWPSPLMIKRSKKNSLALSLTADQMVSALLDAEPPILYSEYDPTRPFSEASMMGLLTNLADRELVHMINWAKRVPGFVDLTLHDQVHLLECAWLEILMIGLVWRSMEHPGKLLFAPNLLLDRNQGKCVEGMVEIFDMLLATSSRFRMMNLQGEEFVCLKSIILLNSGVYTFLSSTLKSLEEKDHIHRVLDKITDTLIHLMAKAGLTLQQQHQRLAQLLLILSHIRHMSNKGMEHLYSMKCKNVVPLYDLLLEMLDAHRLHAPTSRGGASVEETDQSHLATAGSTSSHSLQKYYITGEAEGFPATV

Structure (SMILES)	Potency [1]	Potency [2]	Potency [3]	Potency [4]	Potency [5]	outcome [6]	Potency [7]	Potency [8]	Potency [9]	Potency [10]	Potency [11]	Potency [12]	Potency (Aromatase (Homo sapiens))	Potency [13]	Potency [14]	Potency [15]	Potency [16]	Potency [17]	Potency [18]	Potency [19]
Cc1cc(C)cc(OP(=O)(Oc2cc(C)cc(C)c2)Oc2cc(C)cc(C)c2)c1	inactive	inactive	inactive	inactive	inactive	inactive	inactive	inactive	inactive	inactive	inactive	inactive	inactive	inactive						
BrC(Br)Br	inactive	inactive	inactive	inactive	inactive	inactive		inactive				inactive	inactive	inactive	inactive	inactive				
Clc1ccc(CSC(Cn2ccnc2)c2ccc(Cl)cc2Cl)cc1 (stereo not given)	inactive	10.1 µM (active)	11.4 µM (active)			inactive		inactive			inactive	inactive	2.85 µM (active)	inactive						
C=CC(=O)OCC(COC(=O)C=C)(COC(=O)C=C)COC(=O)C=C	8.71 µM (active)	0.77 µM (active)	0.969 µM (active)	6.92 µM (active)	2.73 µM (active)	inactive		43.6 µM (active)	27.5 µM [inconclusive] (active)			24.3 µM (active)	3.06 µM (active)	2.73 µM (active)		1.93 µM (active)	inactive	1.93 µM (active)		
BrC(Br)C(Br)(Br)Br	inactive	inactive	inactive		24.5 µM (active)	inactive		inactive	inactive	inactive		inactive	61.5 µM (active)	54.8 µM (active)	inactive	19.4 µM (active)			inactive	
CC(C)OC(=O)C(O)(c1ccc(Cl)cc1)c1ccc(Cl)cc1	inactive	8.63 µM (active)	6.86 µM (active)		61.1 µM (active)	inactive	38.9 µM [inhibitor] (active)	inactive	inactive	inactive	inactive	inactive		inactive	7.7 µM (active)	61.1 µM (active)				
CC(C)OS(C)(=O)=O	inactive	inactive		inactive	inactive	inactive	inactive	inactive	inactive	inactive	inactive	inactive	inactive	inactive	inactive	inactive			inactive	
CCOC(=O)C1(c2ccccc2)CCN(CCC(C#N)(c2ccccc2)c2ccccc2)CC1	inactive	2.98 µM (active) and 5.31 µM (active)	3.76 µM (active) and 10.6 µM (active)			inactive	6.01 µM [inconclusive] (active)		53.5 µM [inconclusive] (active)		inactive	inactive	inactive	inactive	5.31 µM (active) and 9.44 µM (active)	9.44 µM (active) and 15 µM (active)	inactive	26.6 µM (active) and 53.1 µM (active)		
COc1ccc(/C(=C/C(=O)N2CCOCC2)c2ccc(Cl)cc2)cc1OC	inactive	24.3 µM (active)	30.6 µM (active)	inactive	inactive	inactive		inactive				inactive	inactive	inactive		inactive	inactive	30.6 µM (active)	inactive	inactive
O=C1c2ccccc2C(=O)C1C(=O)C(c1ccccc1)c1ccc(Cl)cc1 (stereo not given)	19.5 µM (active)	27.3 µM (active)	27.3 µM (active)	13.8 µM (active)	27.3 µM (active)	inactive	5.49 µM [inconclusive] (active)	43.6 µM (active)	inactive	inactive			54.5 µM (active)			15.4 µM (active)	inactive	15.4 µM (active)		inactive
S=C=Nc1cccc2ccccc12	inactive		60.5 µM (active)	inactive	inactive	inactive		inactive	inactive			inactive	27 µM (active)	30.3 µM (active)		inactive	inactive		inactive	
O=C(CCCN1CCC2(CC1)C(=O)NCN2c1ccccc1)c1ccc(F)cc1	inactive	29.8 µM (active)				inactive	8.49 µM [inconclusive] (active)		inactive				29.8 µM (active)							
Cc1cc(N=Nc2ccccc2C)ccc1N		27.3 µM (active)	54.5 µM (active) and 48.6 µM (active)	inactive	24.3 µM (active)	inactive		inactive				24.3 µM (active) and 27.3 µM (active)	inactive	24.3 µM (active)	27.3 µM (active) and 19.3 µM (active)	7.7 µM (active) and 27.3 µM (active)	inactive	inactive		
CCOC(=O)OC1=C(c2cc(C)ccc2C)C(=O)NC12CCC(OC)CC2 (stereo not given)	inactive		30.6 µM (active)	inactive		inactive	inactive		inactive		inactive	inactive	inactive	inactive		54.4 µM (active)			inactive	
Nc1ccc(Cc2ccc(N)c(Cl)c2)cc1Cl	53.1 µM (active)	74.4 µM (active)			52.7 µM (active)		4.22 µM [inconclusive] (active)	inactive	inactive			inactive	29.6 µM (active)						inactive	
